Sfp inh: qHTS Assay for Inhibitors of Bacillus subtilis Sfp phosphopantetheinyl transferase (PPTase). 4'-phosphopantetheinyl transferase ffp (Bacillus subtilis), Q9F4F7. Biochemical Sfp PPTase activity, qHTS. Potency, µM, hits mostly inhibitors. 3.5% of 310,000 active. AID 1490, 2009;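 also: the enzyme is Sfp with the accession as filed and its product quenches rhodamine fluorescence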
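Compounds were incubated with enzyme (final 15 nM) for 15 min at room temperature before substrate addition started the reaction. Fluorescence at 525 nm excitation, 598 nm emission was recorded immediately and after 30 minutes.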
VDR inhibitor: Inhibitors of the vitamin D receptor (VDR): qHTS. Vitamin D3 receptor (Homo sapiens), P11473. VDR-SRC2-3 peptide fluorescence polarization, 2 h. Potency, µM, hits mostly inhibitors. 0.93% of 400,000 active. AID 504847, 2011
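VDR–SRC2-3 interaction, FP format. Cmpds 23 nl via pintool, brief spin, 2 h ambient incubation.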
ALOX12 inh: Primary qHTS assay for inhibitors of human arachidonate 12S-lipoxygenase (ALOX12): Round 2 | Polyunsaturated fatty acid lipoxygenase ALOX12 (Homo sapiens), P18054 | purified 12hLO, xylenol orange hydroperoxide absorbance | Potency, µM (titrated, usually from 108 µM), actives largely listed as inhibitors | 1.1% of 580,000 active
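Purified human 12hLO at 150 nM in 25 mM Hepes, 0.01% Triton X-100, pH 7.0, preincubated 15 min at room temperature with compound. Reaction started with 40 uM arachidonic acid, 30 min at room temperature. Hydroperoxide measured by Fe-xylenol orange, 573/405 nm absorbance ratio.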
PLK1 PBD inh: qHTS for Inhibitors of PLK1-PDB (polo-like kinase 1 - polo-box domain): Primary Screen; Plk1 PBD binding of FITC phosphopeptide, fluorescence polarization; AID 720504, 2013; 2.8% of 360,000 active; Potency, µM, actives largely listed as inhibitors; Serine/threonine-protein kinase PLK1 (Homo sapiens), P53350; also: series mostly up to about 57 µM; nearly all actives have a fitted effect of over 65% in size
Target sequence (P53350 whole entry, looked up, the tested form may be a part): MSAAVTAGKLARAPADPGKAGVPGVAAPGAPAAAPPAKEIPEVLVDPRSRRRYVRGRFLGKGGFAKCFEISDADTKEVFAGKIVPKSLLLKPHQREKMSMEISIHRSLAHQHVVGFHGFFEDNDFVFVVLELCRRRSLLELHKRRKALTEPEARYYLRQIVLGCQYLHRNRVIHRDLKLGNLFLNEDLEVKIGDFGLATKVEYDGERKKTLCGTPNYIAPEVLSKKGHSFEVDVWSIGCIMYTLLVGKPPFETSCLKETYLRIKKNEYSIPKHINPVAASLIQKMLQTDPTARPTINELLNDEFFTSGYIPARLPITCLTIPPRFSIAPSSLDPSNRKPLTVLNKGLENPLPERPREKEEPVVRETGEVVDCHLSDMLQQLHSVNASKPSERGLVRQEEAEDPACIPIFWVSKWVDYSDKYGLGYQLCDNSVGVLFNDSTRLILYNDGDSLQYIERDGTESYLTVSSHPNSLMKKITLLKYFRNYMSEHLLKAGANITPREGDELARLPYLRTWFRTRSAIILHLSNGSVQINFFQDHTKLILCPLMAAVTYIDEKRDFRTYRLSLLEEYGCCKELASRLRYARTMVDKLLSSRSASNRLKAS
Of the large screens only hits and unclear results are named; the others gave an inactive call. Rows were chosen to be rich in hits. Some 4.2% of all compounds tested hit in one or more screens of this group. Calls follow the shape of the dose curve; as a rule, active = well fitted curve in the direction sought with a large enough effect; inconclusive = small, poorly fitted or top-dose-only effect, or another doubt; inactive = no such curve, though single readings can be large; an effect the other way counts as inactive or inconclusive.

O=C(NC1CCOc2ccccc21)c1ccc(=O)[nH]c1 (stereo not given)	none
CC(=O)Nc1ccc(SCCN2CCN(CCc3ccccc3)CCC2=O)cc1	Sfp inh 50.1µM, VDR inhibitor 17.8µM (no result: ALOX12 inh, PLK1 PBD inh)
Cc1cc(C)n(-c2nc3c(c(=O)[nH]c(=O)n3C)n2Cc2ccccc2)n1	none
Oc1ccccc1CNc1cnc2ccccc2c1	ALOX12 inh inconclusive
CC1=C(C(=O)Nc2ccccc2)C2(CCCCC2)C(C#N)=C(SCC(N)=O)N1	VDR inhibitor inconclusive, PLK1 PBD inh 3.4µM
CC[N+]1(C)CCC(O)(c2ccc(OC)cc2)C(C(=O)c2ccc(OC)cc2)C1 (stereo not given)	VDR inhibitor inconclusive, PLK1 PBD inh 6.7µM (no result: Sfp inh)
CCC1(C)Cc2sc3c(=O)[nH]c(=S)[nH]c3c2CO1 (stereo not given)	Sfp inh inconclusive, ALOX12 inh inconclusive, PLK1 PBD inh 10.6µM
C/C(=N\NS(=O)(=O)c1ccc([N+](=O)[O-])cc1)c1cccs1	VDR inhibitor inconclusive, PLK1 PBD inh 27µM
O=C1NC(=S)N/C1=C\C=C\c1ccccc1	none
c1ccc(Oc2c3ccccc3nc3ccccc23)cc1	VDR inhibitor 44.7µM (no result: ALOX12 inh)
CC(C)C[C@H](N)c1nnc(SCc2ccc(Cl)cc2Cl)o1	ALOX12 inh inconclusive (no result: Sfp inh, PLK1 PBD inh)
CCCNC(=O)c1cc(OC)c(OC)cc1[N+](=O)[O-]	none
C=CCc1cccc2cc(C(=O)Nc3ccc(S(=O)(=O)Nc4nnc(CC)s4)cc3)c(=O)oc12	Sfp inh 79µM, PLK1 PBD inh 21µM
CCc1ccc(/C=C/C(=O)c2ccc(O)cc2)cc1	none (no result: Sfp inh, VDR inhibitor, PLK1 PBD inh)
CNS(=O)(=O)c1ccc(C)c(C(=O)NCC2(c3ccccc3)CC2)c1	none (no result: Sfp inh, VDR inhibitor, PLK1 PBD inh)
COC(=O)C1=C(C)N(C)C(=O)NC1c1c(OC)ccc2ccccc12 (stereo not given)	none
Cc1cc(C)c(C#N)c(Nc2ccccc2Cl)n1	none
CC(C)C1NC2(C(=O)c3ccccc3C2=O)C2C(=O)N(c3ccc(F)cc3)C(=O)C12 (stereo not given)	Sfp inh 25.1µM, PLK1 PBD inh inconclusive
O=S(=O)(N/N=C/c1ccc(F)cc1)c1ccccc1	none
COc1ccc(OCC(=O)Nc2c(C(=O)N3CCN(C)CC3)oc3ccccc23)cc1	PLK1 PBD inh 30µM
CN[C@H]1C[C@H]2c3[nH]c4c(-c5ccc6c(c5)OCO6)cccc4c3CCN2C(=O)[C@H]1[C@H](C)O	none (no result: Sfp inh, VDR inhibitor, PLK1 PBD inh)
Cc1ccc(SC[C@H](Cc2ccccc2)N2CCN(CC(C)C)CCC2=O)cc1	ALOX12 inh inconclusive
CSc1ccccc1C(=O)Nc1ccccc1C(C)C	none (no result: Sfp inh, VDR inhibitor, PLK1 PBD inh)
Cc1cc(N(CCO)CCO)ccc1C(c1ccc(N(CCO)CCO)cc1C)c1ccccc1Cl	Sfp inh inconclusive, ALOX12 inh inconclusive
Cc1ccc2c(c1)CCCN2S(=O)(=O)c1cccc(C(=O)Nc2ccccc2C(=O)O)c1	ALOX12 inh inconclusive, PLK1 PBD inh 19µM (no result: Sfp inh, VDR inhibitor)
CCC(c1nnnn1CCOC)N(Cc1cc2cc(C)c(C)cc2[nH]c1=O)CC1CCCO1 (stereo not given)	Sfp inh inconclusive
Nc1ccc2cc3[nH]c4cc(N)ccc4c3nc2c1	ALOX12 inh inconclusive, PLK1 PBD inh 2.4µM (no result: Sfp inh)
C/C(CC(C)C)=N\NS(=O)(=O)c1ccc(C)c([N+](=O)[O-])c1	PLK1 PBD inh 29.9µM
Cc1cc(/C=C2/NC(=O)N(Cc3ccccc3F)C2=O)c(C)n1C	PLK1 PBD inh 30µM
CSc1nc2c(c(=O)[nH]1)C(c1ccccc1)C1=C(CC(C)(C)CC1=O)N2 (stereo not given)	none
COc1cccc(NC(=O)/C=C/c2ccco2)c1	Sfp inh 35µM
O=C(CC(c1ccc(F)cc1)c1ccco1)N1CCOCC1 (stereo not given)	VDR inhibitor inconclusive
COc1ccc2c(=O)c(-c3ccccc3)coc2c1C	ALOX12 inh 31.6µM (no result: Sfp inh, VDR inhibitor, PLK1 PBD inh)
COc1ccc(N=C2NC(=O)/C(=C/C=C/c3ccccc3)S2)cc1	none
Fc1ccccc1NC(=S)Nc1cccc2cnccc12	Sfp inh 22.4µM, VDR inhibitor inconclusive, PLK1 PBD inh 29.9µM
COc1ccc(C(=O)CCN2CCCC(C)C2)cc1 (stereo not given)	VDR inhibitor 71µM, PLK1 PBD inh inconclusive
Cc1nn2c(ncc3c(=O)[nH]ccc32)c1-c1ccc(F)cc1	none (no result: Sfp inh, VDR inhibitor, PLK1 PBD inh)
CC(=O)Nc1ccc(-c2csc(NC(C)(C)C)n2)cc1	ALOX12 inh 10µM (no result: Sfp inh, VDR inhibitor, PLK1 PBD inh)
Cc1c(Br)c(O)c(Br)c(O)c1/C=N/n1c(-c2ccccc2)n[nH]c1=S	Sfp inh inconclusive, VDR inhibitor inconclusive, PLK1 PBD inh 3µM (no result: ALOX12 inh)
CCC1=NN2C(=N)/C(=C\c3cccn3-c3ccc(C)cc3C)C(=O)N=C2S1	PLK1 PBD inh inconclusive
Cc1ccc(/C=N/NC(=S)NC2CCS(=O)(=O)C2)cc1 (stereo not given)	Sfp inh inconclusive
CC(C)Sc1nc2c(c(=O)[nH]c(=O)n2C)n1Cc1ccccc1	ALOX12 inh inconclusive
CC(=O)Oc1ccc2nonc2c1OC(C)=O	VDR inhibitor 1.4µM (no result: Sfp inh, ALOX12 inh, PLK1 PBD inh)
COc1ccc(C2=NN(S(C)(=O)=O)C(c3cccs3)C2)cc1 (stereo not given)	none
N#CCOc1ccc2c(=O)c(-c3ccc(Cl)cc3)c(C(F)(F)F)oc2c1	none (no result: Sfp inh, VDR inhibitor, PLK1 PBD inh)
CN(C)CCCCOc1cccc(Br)c1	Sfp inh 56µM, ALOX12 inh inconclusive
CCn1nc(C)c(CNC(=O)c2cc(COc3cncc(Cl)c3)on2)c1C	VDR inhibitor inconclusive, PLK1 PBD inh 23.8µM
NC(=S)Cc1nc(-c2ccc(Cl)cc2)cs1	Sfp inh inconclusive, ALOX12 inh 35µM, PLK1 PBD inh inconclusive
C/C(=N\NC(=S)Nc1c(C)cccc1C)c1cc2ccccc2o1	ALOX12 inh inconclusive
CC(C)CNC(=O)COC(=O)c1c2c(nc3ccccc13)/C(=C/c1cccs1)CC2	Sfp inh 45µM
COC(=O)C1=C(C)NC(=S)NC1c1ccc(-c2cc(Cl)ccc2Cl)o1 (stereo not given)	Sfp inh 39.8µM, VDR inhibitor inconclusive, ALOX12 inh 17.8µM
CCOC(=O)C1=C(N)Oc2c(c(=O)[nH]c3ccccc23)C1c1ccccc1 (stereo not given)	Sfp inh 20µM
CCN(CC)c1ccc(NC(=O)CCCOc2cccc(C)c2)cc1	ALOX12 inh 40µM
CC(Oc1ccccc1F)c1nnc(SCC(=O)c2c(N)n(C3CC3)c(=O)[nH]c2=O)o1 (stereo not given)	none (no result: Sfp inh)
COc1cc2nc(C3CCC3)nc(N3CCN(c4ccccn4)CC3)c2cc1OC	Sfp inh 79µM (no result: ALOX12 inh)
S=c1[nH]nc(COc2ccccc2)n1/N=C/c1ccc(Cl)c(Cl)c1	Sfp inh 56.2µM, PLK1 PBD inh 16.8µM

Bioassay records as filed in PubChem BioAssay.
